# Where “and” joins values, the source holds several entries; their conditions need not be identical. Identical values can stand only once. About 79,000 compounds went through this panel and 15% of them were active in at least one assay; those are over-represented in the sample as a whole. A number with no mark means an inactive call. Calls of active or inactive are those of the source. Rule as the data show it: active = growth inhibition above about 70%; inactive = the rest.
# How the values were obtained:
# [1] = NCI Yeast Anticancer Drug Screen. Data for the rad50 strain (AID 155);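 also: 0% = growth of vehicle-only cultures of the same strain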; conditions: S. cerevisiae rad50 strain growth inhibition; at 50.0 µM; hits give high values
# How it was run: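 Vehicle-treated cultures provide the reference for the growth inhibition reported for compound-exposed, repair-deficient yeast.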
# [2] = NCI Yeast Anticancer Drug Screen. Data for the mec2-1 strain (AID 157); conditions: S. cerevisiae mec2-1 strain, at 50.0 µM, hits give high values
# How it was run: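 Growth inhibition is read against vehicle-treated controls after compound exposure of the mec2-1 yeast strain, which is defective in DNA damage repair or cell cycle control.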
# [3] = NCI Yeast Anticancer Drug Screen. Data for the sgs1 mgt1 strain (AID 161);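 also: 0% = growth of cultures given vehicle only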; conditions: S. cerevisiae sgs1 mgt1 strain, at 50.0 µM, hits give high values
# How it was run: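 Yeast cells carrying a defined DNA-repair defect were exposed to test compounds. Growth inhibition was measured relative to vehicle-treated controls.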
# [4] = NCI Yeast Anticancer Drug Screen. Data for the cln2 rad14 strain (AID 165);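 also: 0% = growth equal to vehicle treated cultures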; conditions: S. cerevisiae cln2 rad14 strain, at 50.0 µM, hits give high values
# How it was run: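 Growth inhibition, relative to vehicle-treated controls, is the read-out. The test organism is a yeast strain with defined genetic alterations, cln2 rad14.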
# [5] = NCI Yeast Anticancer Drug Screen. Data for the bub3 strain (AID 167); conditions: S. cerevisiae bub3 mutant strain, at 50.0 µM, hits give high values
# How it was run: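 Mutant yeast screening strain plus compound; vehicle-treated cultures serve as the 0% inhibition reference.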
# [6] = NCI Yeast Anticancer Drug Screen. Data for the mlh1 rad18 strain (AID 175); conditions: S. cerevisiae mlh1 rad18 strain growth inhibition; at 50.0 µM; hits give high values
# How it was run: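 Cells of a genetically altered yeast strain, deficient in DNA damage repair, were treated with compound. Their growth was then compared with that of vehicle-treated cultures to give inhibition.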
Structure (SMILES),growth inhibition [1],growth inhibition [2],growth inhibition [3],growth inhibition [4],growth inhibition [5],growth inhibition [6]
ClCCN(CCCl)c1ccc(/C=N/N2CCN(/N=C/c3ccc(N(CCCl)CCCl)cc3)CC2)cc1,7.85%,-2.9%,21.9%,7.85%,-11.1%,-1.25%
NC(Cc1cccc(F)c1)c1nn[nH]n1 (centres undefined),-7.6%,2.35%,-0.1%,-22.8%,1.65%,-0.7%
COc1ccc(N=NC(=O)NC(CC(C)C)C(=O)NCC(=O)O)cc1 (centres undefined),-0.8%,2.45%,10.4%,28.8%,5.35%,5.35%
SCc1c(Cl)c(Cl)c(Cl)c(Cl)c1Cl.[Hg],-7.65%,-24.9%,-15.5%,-64.8%,3.45%,-28.1%
c1ccc(C2(N3CCC4(CC3)OCCO4)CCCCC2)cc1,13%,-2.9%,9.2%,-17.6%,1.35%,6.35%
CN1C(=O)C2(Cc3cn(C45CC67SSC(CO)(C(=O)N6C4Nc4ccccc45)N(C)C7=O)c4ccccc34)SSC1(CO)C(=O)N2C (centres undefined),90.2% (active),90.3% (active),90.3% (active),89.2% (active),90.8% (active),89.8% (active)
CCOP(=S)(OCC)OP(=O)(CC)CC,3.1%,-10.1%,-1.7%,4.4%,9.2%,-2.55%
CN1C(=O)N(C)C(O)C(Cl)(Br)C1=O (centres undefined),-0.5%,2.5%,7.3%,26.2%,5.9%,12.7%
COP(=O)(OC)/C(=C/c1c[nH]c2ccccc12)C(=O)O,-12.7%,-71.6%,-55.9%,-34.9%,-20.7%,-32.2%
O=C1CCP(c2ccccc2)(c2ccccc2)(c2ccccc2)O1,34.9%,11.8%,23.1%,25.7%,14.3%,7%
N.N.N.N.N#N.N#N.[Cl-].[Os+6],-25.4%,-24.1%,-34.6%,-7.95%,-35.4%,-39%
CC(CC(C)(C)[N-]CC[O-])=NCCO.O=[N+]([O-])O.[Cu+2],10.7%,20.2%,-5.7%,-0.05%,26.2%,18.7%
Cc1nccc2c1[nH]c1ccc(Br)cc12,13.7%,11.6%,-7.55%,-2%,9.55%,1.25%
COc1ccccc1N,-2.9%,1.25%,4.3%,-8.05%,-9.45%,-17.4%
CN(C)C(=O)c1cc(N(CCCl)CCCl)c([N+](=O)[O-])cc1[N+](=O)[O-],-2.75%,-10.1%,-3.35%,2.3%,-13.6%,0.3%
CN(C)S(=O)(=O)N(SC(F)(Cl)Cl)c1ccccc1,98.8% (active),99.5% (active),99.4% (active),98.8% (active),99.2% (active),99% (active)
CCOC(=O)C(C)Br (centres undefined),15%,5.3%,28.3%,-24.7%,44.6%,-8.2%
CP1CC(Br)C(Br)C1 (centres undefined),3.6%,-5%,19.9%,-7.05%,6.5%,2.5%
O=C=Nc1cccc(S(=O)(=O)F)c1,56.8%,4.15%,26%,28.4%,33.9%,11.9%
CN(C)CCc1ccc(O)cc1,3.9% and -2.85%,4.2% and 2.8%,10.1% and -3.15%,5.55% and -16.4%,2.85% and -2.9%,-0.85% and 4.85%

Structure (SMILES),growth inhibition [1],growth inhibition [2],growth inhibition [3],growth inhibition [4],growth inhibition [5],growth inhibition [6]
COc1cc(C(N)Cc2ccccc2)ccc1O (centres undefined),-9.85%,1%,-1.25%,-33.1%,26.6%,4.6%
Nc1ncnc2c1ncn2C1OC(CO)C2NP(=O)(N(CCCl)CCCl)OC21 (centres undefined),6.1% and 16.9%,-6.2% and 1.7%,-22.1% and -19.3%,-8.1% and 5.15%,-6.15% and -15.6%,-38% and -8.55%
COc1cccc(C=C2C(=O)NC(=S)NC2=O)c1O,-8.95%,-12.6%,-4.35%,15.7%,-2.25%,26.6%
S=C=Nc1ccccn1,9.9%,3.35%,22.1%,7.8%,30.6%,21.9%
ClCc1ccco1,0.35%,2.4%,10.6%,-11.4%,23.6%,36.2%
O=[N+]([O-])c1cccc(/C=C/C=C/c2ccc(Cl)c(S(=O)(=O)F)c2)c1,7.95%,14.4%,-39.5%,6.5%,9.05%,-7.1%
CCCCCCCCCCCCCCC(O)C1CCC(C(O)CCC(O)CCCCCC(O)CC2=CC(C)OC2=O)O1 (centres undefined),-37.2%,-33.1%,-17.6%,39.8%,-25.4%,2.7%
CCN1C(=O)C(=C/C=C/c2ccc(OC)cc2)C(=O)N(CC)C1=S,37.4%,10.8%,46.4%,11.8%,13.8%,36.7%
CCN(CCCl)c1cc(C(N)=O)c([N+](=O)[O-])cc1[N+](=O)[O-],-1.25%,-8.7%,9%,3.8%,5.25%,-19.6%
CC1C(C(=O)c2ccc(-c3ccccc3)cc2)N1C(C)(C)C (centres undefined),-10.4%,10.2%,7.75%,23.4%,1.15%,-11.8%
CCN1C2CCC1CC(=O)C2,0.95%,5.9%,-5.7%,-11.9%,-14.2%,7.85%
O=C(NC(=S)N1CC1)c1ccccc1,-13.9%,-43.4%,-7%,-7.8%,-26.4%,-36.3%
CSc1nsc(-c2ccccc2)[s+]1,13%,-11.6%,2.95%,-74.5%,-9.2%,18%
O=C(O)C1C2C=Cc3ccccc3C21 (centres undefined),4.5%,2.9%,-11.3%,-26.6%,-6.2%,6.45%
CC[C@]12C=CCN3CC[C@@]4(c5ccc(OC)cc5N(C)[C@H]4[C@@](O)(C(=O)OC)[C@@H]1OC(C)=O)[C@@H]32,30.7%,-6.5%,18.3%,19.8%,20.9%,8.35%
O=P(N1CCOCC1)(N1CC1)N1CC1,15.4%,-7.35%,-0.15%,13.7%,9%,34.7%
O=S(=O)(O)c1ccc(CBr)cc1,-27.6%,-27.6%,0.6%,-36.4%,-3.5%,-6.85%
CCC(C(=O)NC1CN2CCC1CC2)c1ccccc1 (centres undefined),-6.25%,-23.3%,-27.4%,-3.15%,-2.6%,-13.2%
CC(COC(=O)NCc1ccccc1)OC(N)=O (centres undefined),-1.05%,-14.8%,13.1%,-10.3%,1.15%,-11.4%
